The list is not random: actives were taken first. Their share in the collection is about 10%.
FLuc inh = blocks purified firefly luciferase enzyme activity; P08659; purified P. pyralis luciferase, luminescence, biochemical; Potency, µM (doses to about 115 µM), actives largely listed as inhibitors; hit rate 2.5% among 76,000; AID 1347043; note: nearly all actives have a fitted effect of over 65% in size
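FLuc 10nM, D-luciferin 10uM, ATP 10uM, Mg acetate 10mM, Tris acetate pH 7.5, Tween/BSA; cpd qHTS; enzyme added last; CCD luminescence.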
GPT2 inh = inhibitors of human GPT2 alanine aminotransferase; Potency, µM (doses to about 57.7 µM), inactives show top-dose activity change, negative = inhibition, most hits filed as inhibitors; Recombinant GPT2, coupled pyruvate oxidase/HRP Amplex Red fluorescence; hit rate 0.25% among 100,000; note: nearly all actives have a fitted effect of over 60% in size
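Inhibition is scored from Amplex Red fluorescence generated when pyruvate oxidase and HRP act on pyruvate released by GPT2. Reactions contain 10ng/uL enzyme, 250uM a-KG and 2mM L-alanine and run 30 min at room temperature.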
HEK cytotox = cytotoxic compounds in HEK 293 cells | hit rate 6.6% among 94,000 | HEK 293 viability, ATP luminescence (CellTiter-Glo), 48-72 h | AID 1345083 | Potency, µM (series often up to 115 µM), without a hit: top-dose activity change, negative = cytotoxicity, usual class: inhibitors; note: nearly all actives have a fitted effect of over 60% in size
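HEK 293 seeded at 250 cells/well receive compound via pintool. After 48 or 72 hr at 37 degree Celsius, 5% CO2 and 95% humidity, CellTiter-Glo is dispensed and luminescence read following 10 min at room temperature.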
3T3 cytotox = kills NIH 3T3 cells; NIH 3T3 viability, CellTiter-Glo ATP luminescence, 48-72 h; Potency, µM (series often up to 96.7 µM), without a hit: top-dose activity change, negative = cytotoxicity, most hits filed as inhibitors; hit rate 4.3% among 94,000; AID 1345082; note: nearly all actives have a fitted effect of over 55% in size
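Cytotoxicity was measured by CellTiter-Glo ATP luminescence after 48 or 72 h compound exposure at 37 °C. Mouse NIH 3T3 fibroblasts were seeded at 400 cells/well and dosed by 23 nL pin transfer.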
NPR1 antag = antagonists of human natriuretic peptide receptor Npr1 | HEK293 hNpr1 GloSensor cGMP, ANP-stimulated luminescence | Potency, µM (titrated, usually from 46.3 µM), without a hit: at the top dose activity change, negative = inhibition, most hits filed as inhibitors | AID 1347048 | hit rate 1.6% among 76,000 | P16066; calls by dose curve; note: nearly all actives have a fitted effect of over 60% in size
Target sequence (P16066 whole entry, looked up): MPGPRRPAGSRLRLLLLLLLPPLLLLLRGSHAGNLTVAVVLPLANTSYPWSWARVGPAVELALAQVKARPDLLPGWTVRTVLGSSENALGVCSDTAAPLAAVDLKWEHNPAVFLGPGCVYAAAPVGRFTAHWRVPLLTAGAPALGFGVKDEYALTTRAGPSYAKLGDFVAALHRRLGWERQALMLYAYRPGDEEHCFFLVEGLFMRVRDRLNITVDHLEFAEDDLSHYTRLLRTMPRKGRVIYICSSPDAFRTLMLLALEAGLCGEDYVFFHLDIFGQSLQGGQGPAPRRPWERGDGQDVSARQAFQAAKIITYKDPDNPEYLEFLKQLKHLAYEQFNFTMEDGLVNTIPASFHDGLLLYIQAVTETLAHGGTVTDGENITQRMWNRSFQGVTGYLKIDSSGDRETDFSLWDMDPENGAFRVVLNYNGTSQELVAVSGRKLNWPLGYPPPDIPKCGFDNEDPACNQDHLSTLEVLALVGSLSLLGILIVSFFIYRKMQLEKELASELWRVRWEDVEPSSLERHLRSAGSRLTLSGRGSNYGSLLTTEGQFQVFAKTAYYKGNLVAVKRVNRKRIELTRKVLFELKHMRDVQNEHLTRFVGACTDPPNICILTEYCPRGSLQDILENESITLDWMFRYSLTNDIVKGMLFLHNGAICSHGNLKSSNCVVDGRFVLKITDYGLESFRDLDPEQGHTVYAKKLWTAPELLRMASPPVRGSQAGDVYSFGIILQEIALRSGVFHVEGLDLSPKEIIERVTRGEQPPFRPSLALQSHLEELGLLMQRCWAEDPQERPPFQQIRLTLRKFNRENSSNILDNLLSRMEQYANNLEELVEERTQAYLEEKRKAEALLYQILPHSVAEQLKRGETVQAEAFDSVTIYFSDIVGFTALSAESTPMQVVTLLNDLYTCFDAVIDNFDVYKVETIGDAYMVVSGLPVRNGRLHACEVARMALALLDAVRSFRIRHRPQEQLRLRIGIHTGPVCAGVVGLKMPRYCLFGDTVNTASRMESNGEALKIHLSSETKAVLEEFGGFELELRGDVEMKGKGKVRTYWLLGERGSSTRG
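HEK293 cells stably expressing human Npr1 and cGMP GloSensor pGS-40F, loaded 2 h with 2% GloSensor reagent, given compound 30 min at room temperature. Luminescence read before and 20 min after 0.1 nM hNppA.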
Starred values were filed as active, the others as inactive; ! = repeats disagree; [ ] = remark or other dose. Unless noted, calls come from the whole dose curve; as a rule, active = well fitted curve in the direction sought with a large enough effect; inconclusive = small, poorly fitted or top-dose-only effect, or another doubt; inactive = no such curve, though single readings can be large; an effect the other way counts as inactive or inconclusive. % is set by controls: 0 for no effect and ±100 for the full control effect; potency is the fitted concentration of half-maximal effect.

Results for c1ccc(CN2CCC[C@H]2c2nc(-c3ccnc(N4CCOCC4)c3)no2)nc1 ?
FLuc inh: inactive; GPT2 inh: inactive; HEK cytotox: inconclusive; 3T3 cytotox: 35µM*; NPR1 antag: -6%[70.6 µM]

What do the screens show for `O=C(O)CCn1ncc2cc(OC3CCN(C(=O)Oc4ccccc4Cl)CC3)ccc21`?
FLuc inh: inactive; GPT2 inh: 1%; HEK cytotox: -26%; 3T3 cytotox: 8.9µM*

What do the screens show for `O=C1Cc2c(-c3ccccc3OCc3ccccc3)n[nH]c2CN1Cc1ccccn1`?
FLuc inh: inactive; GPT2 inh: inactive; HEK cytotox: 100µM*; 3T3 cytotox: inconclusive; NPR1 antag: -10%[70.6 µM]

How did CCOc1ccc(NC(=O)Cn2cccc2-c2nc(-c3ccc(F)cc3)no2)cc1 do in these assays?
FLuc inh: inactive; GPT2 inh: inactive; HEK cytotox: -12%; 3T3 cytotox: 0%; NPR1 antag: 8%

Results for COc1cccc(NC(=O)C2(C)CN(C)Cc3ccc(NCc4ccccc4)nc32)c1 (stereo not given) ?
FLuc inh: inactive; GPT2 inh: 0%[88.5 µM]; HEK cytotox: inconclusive; 3T3 cytotox: 40µM*; NPR1 antag: -2%[70.6 µM]

Results for Cc1nc(C)c(C(=O)N2CC(Oc3ccc(-c4nc(-c5ccccc5)no4)cc3)C2)s1 ?
FLuc inh: 13µM*; GPT2 inh: inactive; HEK cytotox: inconclusive; 3T3 cytotox: -14%; NPR1 antag: -8%

What do the screens show for `Cc1ccc(NC(=O)N[C@@H]2C=C(C(=O)N[C@@H](Cc3ccc(O)cc3)C(N)=O)C[C@@H](O)[C@@H]2O)cc1`?
FLuc inh: inactive; GPT2 inh: inactive; HEK cytotox: 2%; 3T3 cytotox: -3%; NPR1 antag: 1%

What do the screens show for `CC(C)c1nc2c(c(-c3ccc(Cl)cc3)n1)CCN([S+](=O)([O-])c1cccc(C(F)(F)F)c1)CC2`?
GPT2 inh: 4%; HEK cytotox: inactive; 3T3 cytotox: -1%

Results for COCc1nc(C2CCN(C(C)=O)C2)no1 (stereo not given) ?
FLuc inh: inactive; GPT2 inh: inactive; HEK cytotox: inactive; 3T3 cytotox: 3%; NPR1 antag: -2%

Results for Cc1cc(C)cc(-c2ccc(CN3CCCC(NC(=O)Cc4cccc(Cl)c4)C3)cc2)c1 (stereo not given) ?
GPT2 inh: inactive; HEK cytotox: 25µM*; 3T3 cytotox: inconclusive

What do the screens show for `CC(C)(C)NC(=O)N1CCCCCCNC(=O)[C@@H]2C[C@@H](C(=O)N3CCc4ccccc4C3)C[C@@H]21`?
FLuc inh: inactive; GPT2 inh: 3%; HEK cytotox: -10%; 3T3 cytotox: -27%; NPR1 antag: 0%

Results for CC(C)OC(=O)N(C)Cc1cccc(N2CCN(C(=O)c3c(Cl)cccc3Cl)CC2)c1F ?
HEK cytotox: 35µM*; 3T3 cytotox: inconclusive

What do the screens show for `O=C(c1ccccc1)N1CCC(n2cc(-c3nc(-c4ccccc4)no3)nn2)CC1`?
FLuc inh: inactive; GPT2 inh: inactive; HEK cytotox: inconclusive; 3T3 cytotox: 40µM*; NPR1 antag: 0%

What do the screens show for `O=C(C1CCCN1C(=O)c1ccc(C(F)(F)F)cc1)N1CCC(N2Cc3ccccc3C2=O)CC1` (stereo not given)?
GPT2 inh: inactive; HEK cytotox: inconclusive; 3T3 cytotox: inconclusive

Results for COCCNC(=O)c1ccc2c(c1)NC(C)(COc1ccc(OC)cc1)CO2 (stereo not given) ?
FLuc inh: inactive; GPT2 inh: 3%[88.5 µM]; HEK cytotox: inconclusive; 3T3 cytotox: inconclusive; NPR1 antag: -19%[70.6 µM]

What do the screens show for `COc1ccc(-c2ccnc(-c3nnc(C)n3C(C)C)c2)cc1OC`?
FLuc inh: inactive; GPT2 inh: 4%[88.5 µM]; HEK cytotox: -11%[172 µM]; 3T3 cytotox: 100µM*; NPR1 antag: 2%[70.6 µM]

Results for COc1cc(CN2C[C@@H](CO)[C@H](c3ccncc3)C2)ccc1F ?
FLuc inh: inactive; GPT2 inh: -1%; HEK cytotox: -15%; 3T3 cytotox: -25%; NPR1 antag: -1%

How did O=C(Nc1ccc(Cl)cc1)N1CCCC(C(=O)N2CCCC(c3nc4ncccc4[nH]3)C2)C1 (stereo not given) do in these assays?
GPT2 inh: -26%; HEK cytotox: inconclusive; 3T3 cytotox: 22µM*

How did Cc1noc(-c2cn(C3CCN(C(=O)C4(c5ccccc5)CC4)CC3)nn2)n1 do in these assays?
FLuc inh: inactive; GPT2 inh: inactive; HEK cytotox: -10%; 3T3 cytotox: -37%; NPR1 antag: 0%

Results for CC(=O)NC1(C)CCN(Cc2ccc(-c3cccc(Cl)c3)cc2)C1 (stereo not given) ?
FLuc inh: inactive; GPT2 inh: -1%[88.5 µM]; HEK cytotox: 89µM*; 3T3 cytotox: inconclusive; NPR1 antag: -22%[70.6 µM]

What do the screens show for `Cc1noc(C)c1-c1cc2cc(CN(C)C)oc2c(Nc2cccnc2)n1`?
FLuc inh: inactive; GPT2 inh: 0%[88.5 µM]; HEK cytotox: 71µM*; 3T3 cytotox: 25µM*; NPR1 antag: -1%[70.6 µM]

How did Cn1cc(-c2cc(=O)c3ccnc(NCc4ccc5c(c4)OCO5)c3o2)cn1 do in these assays?
FLuc inh: inconclusive; GPT2 inh: 5%[88.5 µM]; HEK cytotox: inconclusive; 3T3 cytotox: 25µM*; NPR1 antag: 0%[70.6 µM]

What do the screens show for `Cc1cccc(OCC(=O)NCCn2ccn3nc(-c4ccc(C)cc4C)cc3c2=O)c1`?
FLuc inh: inconclusive; GPT2 inh: -1%; HEK cytotox: inconclusive; 3T3 cytotox: inconclusive; NPR1 antag: -23%

How did COc1ccc(C(=O)Nc2nc3c(s2)C[C@@H]2[C@](C)(CO)[C@H](O)CC[C@@]2(C)[C@@H]3CC(=O)N(C)Cc2ccccc2)cc1 do in these assays?
FLuc inh: inactive; GPT2 inh: -2%; HEK cytotox: inconclusive; 3T3 cytotox: inconclusive; NPR1 antag: -15%

What do the screens show for `CCCCCNC(=O)C1CCCN1C(=O)c1cccc(-c2cccc(OC)c2)c1` (stereo not given)?
GPT2 inh: -14%[88.5 µM]; HEK cytotox: 100µM*; 3T3 cytotox: inconclusive

What do the screens show for `CC(=O)N1CCN(C(=O)c2nc3sccn3c2-c2ccncc2)CC1`?
GPT2 inh: 3%[88.5 µM]; HEK cytotox: -7%[172 µM]; 3T3 cytotox: -14%[138 µM]

What do the screens show for `COc1ccc(C)cc1Nc1nc(-c2ccc(OC)c(OC)c2)no1`?
FLuc inh: inconclusive; GPT2 inh: 2%; HEK cytotox: inconclusive; 3T3 cytotox: inconclusive; NPR1 antag: -4%

Results for CN1CC(=O)N(C2CCCNCC2)Cc2c(NCCCO)ncnc21 (stereo not given) ?
GPT2 inh: inactive; HEK cytotox: inactive; 3T3 cytotox: inactive

What do the screens show for `O=C(C1CCCN1C(=O)c1ccc(C(F)(F)F)cc1)N1CCC(N2Cc3cccn3C2=O)CC1` (stereo not given)?
GPT2 inh: 2%; HEK cytotox: inconclusive; 3T3 cytotox: inconclusive

What do the screens show for `CCOC(=O)C(Cc1cccc(N2CCN([S+](=O)([O-])c3c(Cl)cccc3Cl)CC2)c1)OC` (stereo not given)?
HEK cytotox: 20µM*; 3T3 cytotox: inconclusive
